Each structure is given as a SMILES string. Where “and” joins values, the source holds several entries; their conditions need not be identical. Equal values may be shown once. Where a structure was tested more than once in an assay, its records may differ in their call. Calls of active or inactive are those of the source. The calls were made as follows: active = hit-call score of the fitted dose curve at least 0.9, where 1 is the maximum; inactive = score below 0.9.

Read-out in the experiment: sulfotransferase 2A1 (SULT2A1), SULT2A1 (gene 6822)
In words: LTEA_HepaRG_SULT2A1: Life Technologies and Expression Analysis (LTEA) Assay for sulfotransferase 2A1 (SULT2A1) using HepaRG (AID 2283531). As to conditions: mRNA level, 48 h; actives raise or lower the signal. How it is done: LTEA_HepaRG is a cell based, multiplexed-readout assay that uses HepaRG, a human liver cell line, with measurements taken at 48 hours after chemical dosing on a 96-well plate.LTEA_HepaRG_SULT2A1 is one of 102 assay component(s) measured in the LTEA HepaRG cell culture assay. It is a marker of NR mediated transport.Data from the assay component LTEA_HepaRG_SULT2A1 was analyzed into 1 endpoint. This assay endpoint, LTEA_HepaRG_SULT2A1, was analyzed with bidirectional fitting relative to DMSO as the negative control and baseline of activity. Using a type of inducible reporter, measures of mRNA induction for gain or loss-of-signal activity can be used to understand regulation of transcription factor activity. To generalize the intended target to other relatable targets, this assay endpoint is annotated to the transferase intended target family, where the subfamily is sulfotransferase.
A total of 1060 chemcials from the ToxCast library were tested in eight-point concentration-response experiments. Cell culture and cytotoxicity assays were conducted at Thermo Fisher Scientific's Custom Services facility (Madison, WI). A single lot of human HepaRG cells (Thermo Fisher Scientific, Frederick, MD) was used for the cell culture experiments. 96-well format collagen type I coated plates of human HepaRG cells were prepared using established methods. Briefly, cryopreserved HepaRG cells were thawed, plated at a density of approximately 100,000 cells/well in HepaRG Thaw, Plate, and General Purpose media (HPRG770, Thermo Fisher Scientific), and incubated for 48 hours. 0.5% DMSO was selected as vehicle control to balance the requisite need of DMSO in HepaRG cultures to maintain differentiation (for example, baseline metabolism, proportions of hepatocytes vs. cholangiocytes), while enabling further hepatic receptor pathway activation (for example, PXR and CAR) in response to chemical exposure. 48 hours after plating, the culture medium was replaced with HepaRG Serum-Free Incudtion Media. Cells were exposed to each test chemical in duplicate and maintained in CO2 incubators for another 48 hours. Chemical plates were thawed to room temperature and 200x concentrations of treatment groups were prepared. 8-point conentration-reponse curves were made with the highest exposure at 100 uM, followed by half-log dilutions, all in 0.5% DMSO. Each test plate contained variouse controls, induction positive controls (1mM phenobarbital), cytotoxicity positive controls ([…] aflatoxin B1), vehicle controls (0.5% DMSO), and total lysis controls (0.5% DMSO). Cell morphology images were taken using an Essen IncuCyte FLR automated microscope, with six 96-well plates imaged in about 24 minutes. Images were captured and exported and JPEG files. Spent culture media was transfered to black-well plates for the LDH assay, and remaining media was sorted at -80 C for later use. Cells were treated with RLT buffer and frozen until shipped for gene expression analysis. Total RNA was isolated from the cell suspension in 75 uL of Buffer RLT (Qiagen, Germantown, MD 20874) by Quintiles/Expression Analysis (Durham, NC) using a custom isolation procedure. Total RNA from each plate well was transferred to a preamplification plate. Fluidigm's 96.96 Dynamic ArrayTM (Fluidigm, Amsterdam, the Netherlands) technology was used for gene expression analyses by quantitative reverse transcription polymerase chain reaction (qRT-PCR, performed by Quintiles/Expression Analysis, Durham, NC)89. Standard TaqManTM Assays (Applied Biosystems/ThermoFisher Scientific, Foster City, CA) were used to assess the expression of 93 genes selected based on their selectivity and sensitivity to important hepatic receptors known to be modulated by environmental chemicals; importance in human hepatocyte functionality; and hepatotoxicity. […]
What is called AC50 is the concentration giving half of the maximal activity seen. `CC(C)N(C(=O)COc1nnc(C(F)(F)F)s1)c1ccc(F)cc1`: the AC50 is 13.8 µM (active).

Turning to `O=C(O)C(F)(F)C(F)(F)C(F)(F)C(F)(F)C(F)(F)C(F)(F)C(F)(F)F`, the molecule was classed as inactive.

`CCc1ccc(C(=O)NN(C(=O)c2cc(C)cc(C)c2)C(C)(C)C)cc1`: the molecule was called inactive.

Consider `N#CN`, for which the outcome was inactive.

With `COc1nn(CSP(=S)(OC)OC)c(=O)s1`, the molecule was called inactive.

Take `Clc1ccccc1-c1nnc(-c2ccccc2Cl)nn1`: the molecule was called inactive.

In the case of `CC1(c2ccc(Oc3ccccc3)cc2)OC(=O)N(Nc2ccccc2)C1=O` (stereo not given), the AC50 is 32.5 µM (active).

As to `C[C@H]1[C@H](c2ccc(Cl)cc2)SC(=O)N1C(=O)NC1CCCCC1`, the AC50 was 93.4 µM (active).

Take `CCOC1Oc2ccc(OS(C)(=O)=O)cc2C1(C)C` (stereo not given): the AC50 is 83.5 µM (active).

For the molecule `CCCN(CCC)c1c([N+](=O)[O-])cc(C(F)(F)F)cc1[N+](=O)[O-]`, the molecule was classed as inactive.

For the molecule `COP(=O)(OC)OC=C(Cl)Cl`, the molecule was classed as inactive.

Turning to `COP(=S)(OC)Oc1ccc([N+](=O)[O-])cc1`, the molecule was called inactive.

Take `CNC(=O)CSP(=S)(OC)OC`: the outcome was inactive.

`O=[N+]([O-])c1c(Cl)c(Cl)c(Cl)c(Cl)c1Cl`: the molecule was called inactive.

As to `OCCOc1ccccc1`, the molecule was classed as inactive.

With `CC[C@H](C)[C@H]1O[C@]2(C=C[C@@H]1C)C[C@@H]1C[C@@H](C/C=C(\C)[C@@H](O[C@H]3C[C@H](OC)[C@@H](O[C@H]4C[C@H](OC)[C@@H](O)[C@H](C)O4)[C@H](C)O3)[C@@H](C)/C=C/C=C3\CO[C@@H]4[C@H](O)C(C)=C[C@@H](C(=O)O1)[C@]34O)O2` (tested in a mixture with another compound), the AC50 was 8.58 µM (active).

As for `CN1CSC(=S)N(C)C1`, the molecule was called inactive.

For `CC(C)(C)C(O)C(Oc1ccc(Cl)cc1)n1cncn1` (stereo not given), the result was inactive.

Consider `ClC1C(Cl)C(Cl)C(Cl)C(Cl)C1Cl` (stereo not given), for which the outcome was inactive.

For `O=C(O)CCCOc1ccc(Cl)cc1Cl`, the molecule was classed as inactive.

In the case of `O=S1OCC2C(CO1)C1(Cl)C(Cl)=C(Cl)C2(Cl)C1(Cl)Cl` (stereo not given), the concentration at half-maximal activity (AC50) is 91.7 µM (active).

As for `O=C(NC(=O)c1c(F)cccc1F)Nc1ccc(OC(F)(F)C(F)OC(F)(F)F)c(Cl)c1` (stereo not given), the call was inactive.

Regarding `CCC(C)(NC(=O)c1cc(Cl)c(C)c(Cl)c1)C(=O)CCl` (stereo not given), the AC50 is 79.5 µM (active).

For the molecule `O=C1c2ccccc2C(=O)N1SC(Cl)(Cl)Cl`, the result was inactive.

For `CCC(C)Nc1c([N+](=O)[O-])cc(C(C)(C)C)cc1[N+](=O)[O-]` (stereo not given), the call was inactive.

Regarding `O=C(O)COc1ccc(Cl)cc1Cl`, the outcome was inactive.

Regarding `CC(C)OC(=O)Nc1cccc(Cl)c1`, the result was inactive.

In the case of `CNC(=O)/C=C(\C)OP(=O)(OC)OC`, the call was inactive.

On to `COP(=S)(OC)Oc1ccc(SC)c(C)c1`, for which the result was inactive.

Turning to `N#Cc1c(Cl)c(Cl)c(Cl)c(C#N)c1Cl`, the molecule was called inactive.

Regarding `O=[N+]([O-])/N=C1\NCCN1Cc1ccc(Cl)nc1`, the AC50 is 31.8 µM (active).

For `CCC(C)(C)C(=O)OC1=C(c2ccc(Cl)cc2Cl)C(=O)OC12CCCCC2`, the molecule was called inactive.

As to `O=C(Nc1ccccc1)Nc1cnns1`, the AC50 is 50 µM (active).

For `CCN(CC)C(=O)SCc1ccc(Cl)cc1`, the result was inactive.

`O=S(=O)(O)C(F)(F)C(F)(F)C(F)(F)C(F)(F)C(F)(F)C(F)(F)C(F)(F)C(F)(F)F`: the AC50 is 7.51 µM (active) and 83 µM (active) and 85.1 µM (active); the molecule was called inactive.

As for `CC(C)(C)C(O)/C(=C\c1ccc(Cl)cc1Cl)n1cncn1` (stereo not given), the AC50 was 35.2 µM (active).

Turning to `Oc1ccc(Cl)cc1Cc1ccccc1`, the result was inactive.

For the molecule `CNC(=O)Oc1ccccc1OC(C)C`, the call was inactive.

Take `C#CCN1C(=O)COc2cc(F)c(N3C(=O)C4=C(CCCC4)C3=O)cc21`: the result was inactive.

The record behind these values is PubChem BioAssay (EPA / NIEHS).
